# From PubChem BioAssay AID2014 (Sanford-Burnham Center for Chemical Genomics, 2009)
# The whole screen tested about 290,000 compounds, of which about 3,000 (1%) were called active. The rule behind the calls is not given here. Only a selection was taken, and actives are over-represented in it overall.
# Molecular target: Polyadenylate-binding protein 1 (Homo sapiens) (UniProt P11940)
# Test: PABP poly(A) RNA binding inhibitors, primary screen, biochemical, fluorescence polarization, uHTS (AID 2014);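 note: calls also rest on retests at 20 µM and on dose response follow-up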
# Conditions: stronger effect = higher value
# Polyadenylate-binding protein 1 (Homo sapiens), sequence (P11940 whole entry, looked up): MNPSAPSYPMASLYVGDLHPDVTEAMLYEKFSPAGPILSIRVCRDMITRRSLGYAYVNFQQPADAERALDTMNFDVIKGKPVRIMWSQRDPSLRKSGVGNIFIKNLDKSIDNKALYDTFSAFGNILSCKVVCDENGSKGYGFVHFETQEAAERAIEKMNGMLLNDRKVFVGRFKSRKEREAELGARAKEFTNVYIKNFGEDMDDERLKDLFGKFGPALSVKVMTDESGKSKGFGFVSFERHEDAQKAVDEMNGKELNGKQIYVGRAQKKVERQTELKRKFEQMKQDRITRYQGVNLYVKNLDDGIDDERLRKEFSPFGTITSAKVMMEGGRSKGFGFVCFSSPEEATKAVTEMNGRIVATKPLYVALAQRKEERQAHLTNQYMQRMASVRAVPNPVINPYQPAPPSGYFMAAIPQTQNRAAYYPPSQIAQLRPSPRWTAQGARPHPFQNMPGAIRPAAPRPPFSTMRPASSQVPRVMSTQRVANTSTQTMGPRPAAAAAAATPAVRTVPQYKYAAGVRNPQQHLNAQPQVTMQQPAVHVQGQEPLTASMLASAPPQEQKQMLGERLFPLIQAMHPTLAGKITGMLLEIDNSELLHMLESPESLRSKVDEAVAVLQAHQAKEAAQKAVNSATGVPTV
SMILES,inhibition (at 35 µM),"inhibition (confirmation repeats, at 20 µM) [%]"
CSc1ccc(/C=N/N2CCN(Cc3ccccc3Cl)CC2)cc1,3.3% (inactive),
CN(C)CCN(C(=O)C1CCCCC1)c1nc2cc3c(cc2s1)OCO3,11% (inactive),
COc1cccc(CC(=O)Nc2nc(-c3ccc(OC)c(OC)c3)cs2)c1,3.9% (inactive),
COc1cc(CC(=O)NCc2cccs2)cc(OC)c1OC,-5.2% (inactive),
CCCC(=O)N1CCc2[nH]c3ccccc3c2C1,14.1% (inactive),
CCN(CC)c1ccc(/C=N/Nc2nc(C)cc(C)n2)c(O)c1,16.6% (active),67.4
Cc1cccc(Nc2nc(-c3ccccc3)cs2)n1,3.3% (inactive),
COc1ccccc1N(CC(=O)Nc1ccccc1C(=O)N1CCCC1)S(C)(=O)=O,0.7% (inactive),
O=C(CCCN1C(=O)/C(=C/c2ccccc2)SC1=S)Nc1ccc(O)cc1,-7.7% (inactive),
CCCCOC(=O)c1[nH]c(C)c(C(=O)OC)c1C,-3.8% (inactive),
CNC(=S)N1CCC(NC(=O)C(Cc2ccc(F)cc2)NC(C)=O)CC1 (stereo not given),63.2% (active),
CCc1nnc(NC(=O)c2nc3nccc(C)n3n2)s1,-2.3% (inactive),
Cc1cccnc1CC(C)NC(=O)c1cc(COc2cncc(Cl)c2)on1 (stereo not given),-0.2% (inactive),
COc1ccc(C(CNC(=O)c2cc3c(s2)CCCC3)N2CCOCC2)cc1 (stereo not given),11.9% (inactive),
COc1ccccc1-n1c(-c2cc(-c3ccco3)[nH]n2)n[nH]c1=S,39% (active),56.9
Cc1ccc(-n2c(C)cc(/C=N/Nc3ccc([N+](=O)[O-])cn3)c2C)c(C)c1,10.5% (inactive),
Cc1ccc(-n2c(O)c(C=Nc3ccc(S(=O)(=O)Nc4ncccn4)cc3)c3ccccc3c2=O)cc1C,-8.1% (active),94.9
NC(=O)c1c(NC(=O)CSc2nnc(-c3ccco3)n2N)sc2c1CCCC2,43.3% (active),90.6
CC1(c2ccc3ccccc3c2)NC(=O)N(CC(N)=O)C1=O (stereo not given),-4.5% (inactive),
O=C(c1cc(=O)c2ccccc2o1)N1CCN(c2ccccc2)CC1,4.7% (inactive),
CC(C)[C@@H](C(=O)O)N(Cc1cccc(CN([C@H](C(=O)O)C(C)C)S(C)(=O)=O)c1)S(C)(=O)=O,4.8% (inactive),
O=C(CN1CCCC1)N1CCN(c2ccccc2)CC1,0.4% (inactive),

SMILES,inhibition (at 35 µM),"inhibition (confirmation repeats, at 20 µM) [%]"
CC1(OC(=O)CCc2ccccc2)C(=O)C=C2C=C(c3ccc(C#N)cc3)N(CCc3ccccn3)C=C2C1=O (stereo not given),26.9% (inactive),
COc1ccc(C(O)(C2CCCCC2)C(CN2CCCC2)c2ccccc2)cc1 (stereo not given),12.9% (inactive),
CC1CN(C(=S)Nc2ccc(S(N)(=O)=O)cc2)CC(C)O1 (stereo not given),-12.5% (inactive),
CCc1c(-c2ccccc2)nc(N)c(C#N)c1-c1cccs1,-4.1% (inactive),
O=C(CSCc1ccccc1)N1CCc2ccccc21,2.2% (inactive),
O=C(c1ccc(S(=O)(=O)N2CCOCC2)cc1)N1CCN(c2ccccc2)CC1,3.8% (inactive),
Cc1cc(C(=O)NCCc2ccc(Cl)cc2)c(C)o1,0% (inactive),
CC(/C=N/NC(=O)c1ccncc1)=C\c1ccco1,14.8% (inactive),
CCN(CC)c1ccc(/C=N/NC(=O)c2cnccn2)c(O)c1,-7.1% (inactive),
Cc1ccc(C)n1C(Cc1ccccc1)C(=O)O (stereo not given),69.6% (active),
Brc1ccc(CSc2ccc(-c3ccco3)nn2)cc1,-6.1% (inactive),5.9
COc1ccc(-n2c(-c3ccc(OC)c(OC)c3)n[nH]c2=S)cc1,4.9% (inactive),
Cc1ccc(C(=O)Oc2coc(CSc3nnc(NC(=O)c4cccs4)s3)cc2=O)cc1C,-2.3% (active),88.5
O=C(CCS(=O)(=O)c1ccc(Br)cc1)NCCc1ccc(Cl)cc1,19.8% (inactive),10.6
Cc1ccc(CNC(=O)Cc2cn(C)c3ccccc23)cc1,6.1% (inactive),
Cc1c(-c2cccc(Cl)c2)nc2ccccc2c1C(=O)OCC(=O)N(C)C1CCS(=O)(=O)C1 (stereo not given),6.7% (inactive),
COc1cc(CO)ccc1OCC(=O)Nc1cccc2ccccc12,-6.9% (inactive),
O=C1NC(c2cccc(Cl)c2)Nc2ccccc21 (stereo not given),-16.8% (inactive),
COC(=O)CCCC1=CC2=C(c3ccccc3)C(=O)C(C)(OC(=O)C3CCCC3)C(=O)C2=CN1c1ccc(OC)cc1 (stereo not given),12.6% (inactive),
CCC1S/C(=N/N=C/c2ccco2)NC1=O (stereo not given),-11% (inactive),
COc1ccc(N2CCN(C(=S)Nc3ccc(S(N)(=O)=O)cc3)CC2)cc1,-0.4% (inactive),
O=C(COc1ccc(Cl)cc1)Nc1ccccc1CO,4.7% (inactive),

SMILES,inhibition (at 35 µM),"inhibition (confirmation repeats, at 20 µM) [%]"
O=C(NC1CC1)C(Cc1ccccc1)NS(=O)(=O)c1ccccc1F (stereo not given),-3.9% (inactive),
CN(C)CCCn1c(=O)n(Cc2ccccc2)c(=O)c2c3c(sc21)CCCCC3,-5.5% (inactive),
COc1ccccc1C1=Nc2cccc3cccc(c23)N1,65.3% (active),86.4
COc1ccccc1C1CCN(c2ccc([N+](=O)[O-])cn2)CC1,3.2% (inactive),
COc1ccc(OC)c(-n2nnnc2SCC(=O)Nc2cc(C)ccc2OC)c1,2.6% (inactive),
COc1ccc([N+](=O)[O-])cc1N(CC(=O)Nc1ccccc1C(=O)N1CCOCC1)S(C)(=O)=O,-5.6% (inactive),
O=C1CN(C(=O)c2cc(F)cc(F)c2)c2ccccc2N1,-2.2% (inactive),
O=C(NCCc1ccc(Cl)cc1)C1CCCN1C(=O)NCc1ccccc1 (stereo not given),-1.3% (inactive),
Cc1ccc2[nH]c3c(c2c1)CN(C(=O)CN1CCN(c2ccccc2)CC1)CC3,90.5% (active),
COc1ccccc1C(=O)Nc1ccnn1C1CCN(C(=O)C(C)(C)C)CC1,8.7% (inactive),
Cc1ccc(CCCOC(=O)C[N+]2(C)CCCCC2)cc1,50.6% (active),
Cc1cccc(N=C2NC(=O)/C(=C/c3cn(C)c4ccccc34)S2)c1,-3.5% (inactive),
COc1ccc(CNC(=O)c2cc3c(=O)n4ccccc4nc3n(CC3CCCO3)c2=N)cc1 (stereo not given),-5.2% (inactive),
CCOc1ccc(-n2c(O)c(/C=N/Nc3nc(C)cc(C)n3)c3ccccc3c2=O)cc1,9% (inactive),
CC(C)(C)C(=O)CN1C2=NCCN2c2ccccc21,-8.1% (inactive),
COc1ccc(-c2ocnc2C(=O)Nc2ccc3c(c2)CCC3)cc1,5.3% (inactive),
Cn1c(=O)oc2cc(S(=O)(=O)NCCC(=O)NCc3ccccc3Cl)ccc21,1% (inactive),
Cc1cc(=O)oc(C)c1C(=O)Nc1cnc2ccccc2c1,104% (active),
COc1ccc(CCNC(=O)c2ccccc2OCc2ccccc2)cc1,-3.4% (inactive),
COc1ccc(S(=O)(=O)c2c[nH]c(=S)[nH]c2=O)cc1Cl,26% (inactive),
Cc1ccc(S(=O)(=O)N2CCC(Oc3ccc(-n4cnnn4)cc3)CC2)cc1,6.3% (inactive),
O=C(OCC1O[C@@H](OC(=O)c2cc(O)c(O)c(O)c2)[C@@H](OC(=O)c2cc(O)c(O)c(O)c2)[C@@H](OC(=O)c2cc(O)c(O)c(O)c2)[C@@H]1OC(=O)c1cc(O)c(O)c(O)c1)c1cc(O)c(O)c(O)c1 (stereo not given in full),88.2% (active),

SMILES,inhibition (at 35 µM),"inhibition (confirmation repeats, at 20 µM) [%]"
COc1cc(/C=C(\C#N)C(=O)Nc2ccc3ccccc3c2)c([N+](=O)[O-])cc1OC,-2.3% (active),70.5
CC(C)(C)C1C/C(=C/c2ccco2)C(=O)/C(=C/c2ccco2)C1 (stereo not given),-1.8% (active),53.3
COc1ccc(N2CCN(C(=O)c3ccccc3NC(=O)C3=C(C)OCCS3)CC2)cc1,-6.5% (inactive),
CC(C)(C)C(=O)OCc1nc(-c2ccc(O)c(O)c2)cs1,10% (inactive),
O=S1(=O)CCN(Cc2ccccc2Cl)CC1,33.1% (active),64.5
Cc1cccc(NC(=O)c2sc3nc4c(c(-c5ccco5)c3c2N)CCC4)c1,63% (active),87.7
COC(OC)c1ccnc(SCc2ccccc2Cl)n1,-6.4% (inactive),
Cc1ccc(C(=O)Nc2nnc(-c3cccs3)s2)cc1C,4.7% (inactive),
Cc1[nH]c2ccccc2c1C(=O)CN1CCCC(C)C1 (stereo not given),8.2% (inactive),
CSc1ncc(C(=O)NCCCc2ccccc2)c(C)n1,-4.6% (inactive),
CCOC(=O)C(Cc1ccccc1)NC(=O)CCC(=O)c1ccc(OC)cc1 (stereo not given),-2.7% (inactive),
COc1ccc(C(C)=O)cc1CSc1nc2nc(C)cc(C)n2n1,-7.3% (inactive),
CCOc1ccc(N=Cc2c(O)n(-c3cccc(C)n3)c(=O)c3ccccc23)cc1,-1.3% (inactive),
COc1ccc(NC(=O)C(CC(C)C)NC(=O)C2CCC(C)CC2)cc1 (stereo not given),-2.9% (inactive),
O=C1OC(/C=C/c2ccccc2)=NC/1=C/c1ccco1,16.6% (inactive),5.2
Cc1cc(NC(=O)CN2CCCC(C)C2)n(-c2nc3ccccc3s2)n1 (stereo not given),5.3% (inactive),
CC1(C)CC(=O)NC=C(c2ccccc2)C1,-9.5% (inactive),
Cc1ccc(SCCSc2ncccn2)cc1,8.3% (inactive),
O=c1nc2s/c(=C\c3ccco3)c(=O)n2nc1Cc1ccccc1,75.7% (active),
Cc1ccc(NC(=O)CCN2C(=O)c3ccccc3C2=O)cc1C,-7.2% (inactive),
COc1ccccc1CNS(=O)(=O)CC12CCC(CC1=O)C2(C)C (stereo not given),3.9% (inactive),
